A number with no mark means an inactive call. Records with an inconclusive call do not appear. Calls of active or inactive are those of the source. Unless noted, calls follow the shape of the dose curve; as a rule, active = well fitted curve in the direction sought with a large enough effect in the repeat runs; inconclusive = weak or mixed curves; inactive = no such curve, though single readings can be large; an effect the other way counts as inactive or inconclusive.

The nature of assay [1]: qHTS assay to identify small molecule antagonists of the constitutive androstane receptor (CAR) signaling pathway - cell viability counter screen (AID 1224837). Also: nearly all actives have a fitted effect of over 45% in size. Also: potency is read from the fitted curve at half-maximal effect. The gist of the method:
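HepG2-CYP2B6-hCAR cells, 2500/well, 4 hr pre-incubation; compound titration, 15 conc.; CITCO 50 nM final; 23 hr, 37 C/5% CO2; CellTiter-Fluor, fluorescence intensity.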
In general terms: In qHTS, concentration-response curves come from the screen itself.

Assay [2] has as its target Nuclear receptor subfamily 1 group I member 3 (Homo sapiens) (UniProt Q14994). Put plainly: qHTS assay to identify small molecule antagonists of the constitutive androstane receptor (CAR) signaling pathway (AID 1224838).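 Also: HepG2 cells stably expressing hCAR with CYP2B6 luciferase reporter stimulated by CITCO; nearly all actives have a fitted effect of over 40% in size.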 Also: potency is read from the fitted curve at half-maximal effect. The procedure, abridged:
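HepG2-CYP2B6-hCAR cells; 4 h pre-incubation; cpd (15 conc) + CITCO 50 nM final; 24 h, 37 C/5% CO2; ONE-Glo, luminescence.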

For assay [3] the target is unchanged. Put plainly: qHTS assay to identify small molecule agonists of the constitutive androstane receptor (CAR) signaling pathway (AID 1224839). Also: nearly all actives have a fitted effect of over 15% in size. Also: potency is read from the fitted curve at half-maximal effect.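 As to activation: HepG2 cells stably carrying human CAR and a CYP2B6 luciferase reporter.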 The procedure, abridged: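 Cells were plated and incubated 4 hrs, then dosed with compounds at 15 concentrations. PK11195 was added to 0.75 uM final. After 24 hrs at 37 C, luciferase luminescence was measured.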
Assay [4] can be described thus: qHTS assay to identify small molecule antagonists of the estrogen related receptor signaling pathway with the pleiotropic PPARgamma coactivator (PGC) from Tox21 10K library - cell viability counter screen (AID 1224840; active = well fitted cell-killing curve with a large enough effect in the repeat runs, not every such curve was filed as active; also: nearly all actives have a fitted effect of over 40% in size; also: potency is read from the fitted curve at half-maximal effect). The procedure, abridged:
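PGC/ERR cells, 2,000/well; 6 h pre-incubation 37 C/5% CO2; cpd in DMSO via pin tool; 17.5 h 37 C; CellTiter-Fluor, 30 min; fluorescence.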

Assay [5] in a line: qHTS assay to identify small molecule antagonists of the estrogen related receptor signaling pathway with the pleiotropic PPARgamma coactivator (PGC) from Tox21 10K library (AID 1224841; call rule not given here; also: actives are mostly falling curves and most rising ones were filed inactive; nearly all actives have a fitted effect of over 50% in size; also: potency is read from the fitted curve at half-maximal effect). The gist of the method:
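PGC/ERR cell line, 2,000 cells/well; 6 h pre-incubation 37 C/5% CO2; compounds (DMSO) pinned in; 18 h, 37 C; One-Glo, 30 min RT; luminescence.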

A short description of assay [6]: qHTS assay to identify small molecule agonists of the estrogen related receptor signaling pathway with the pleiotropic PPARgamma coactivator (PGC) from Tox21 10K library (AID 1224842). Also: nearly all actives have a fitted effect of over 15% in size. The gist of the method: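 PGC/ERR reporter cells (NTP line) were seeded 2,000 per well, rested 6 h at 37 C/5% CO2, then pin-dosed with compounds in DMSO for 18 h at 37 C; luciferase read by One-Glo luminescence after 30 min at room temperature.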

Assay [7] concerns the target Thyrotropin receptor (Homo sapiens) (UniProt P16473). Put plainly: qHTS assay to identify small molecule agonists of the thyroid stimulating hormone receptor (TSHR) signaling pathway (AID 1224843; calls by dose curve; also: nearly all actives have a fitted effect of over 45% in size; also: potency is read from the fitted curve at half-maximal effect). The gist of the method: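 Cell line HEK293 with TSHR; density 800/well. Exposure 30 min RT. Readout HTRF cAMP (cAMP-d2/anti-cAMP-cryptate), 1 h RT before reading.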
Assay [8] can be described thus: qHTS assay to identify small molecule agonists of the hypoxia (HIF-1) signaling pathway - cell viability counter screen (AID 1224844; calls by dose curve; also: nearly all actives have a fitted effect of over 50% in size; also: potency is read from the fitted curve at half-maximal effect). The procedure, abridged:
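ME-180 HRE-bla cells, 2,000/well, 0.5% dialyzed FBS; 5 hr settle, 17 hr compound at 37C/5% CO2; CCF4-AM reporter read first, then CellTiter-Glo luminescence after 30 min RT.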

A short description of assay [9]: qHTS assay to identify small molecule agonists of H2AX (AID 1224845; active = well fitted activation curve with a large enough effect in the signal ratio in the repeat runs, not every such curve was filed as active; the % refers to the signal ratio; also: potency is read from the fitted curve at half-maximal effect). The procedure, abridged: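 Wild-type CHO-K1 cells plated overnight, then exposed 3 hr at 37C to compounds at 15 concentrations (0.76% DMSO). Lysed, then HTRF anti-pH2AX(S139)-cryptate/anti-H2AX-d2 detection after 24 hr at room temperature; emissions 665 and 620 nm.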
A short description of assay [10]: qHTS assay to identify small molecule agonists of the hypoxia (HIF-1) signaling pathway (AID 1224846; active = well fitted activation curve with a large enough effect in the signal ratio in the repeat runs, not every such curve was filed as active; the % refers to the signal ratio). The procedure, abridged:
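Cell line: CellSensor HRE-bla ME-180; 2,000 cells/well; 0.5% dialyzed FBS; 5 h preincubation; DMSO compound pin transfer; 17 h, 37C, 5% CO2; CCF4-AM added; bla FRET signal scored for activation.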

Assay [11] is described as follows: qHTS assay to identify small molecule agonists of H2AX - cell viability counter screen (AID 1224847; calls by dose curve; also: nearly all actives have a fitted effect of over 30% in size; also: potency is read from the fitted curve at half-maximal effect). The gist of the method: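 Cytotoxicity counter screen in wild-type CHO-K1 cells: a 3 hr compound treatment at 37C across 15 concentrations, followed by CellTiter-Glo luminescence to gauge viable cells.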
Assay [12] is described as follows: qHTS assay to identify small molecule antagonists of the estrogen related receptor (ERR) signaling pathway from Tox21 library (AID 1224848). Also: nearly all actives have a fitted effect of over 50% in size. Also: potency is read from the fitted curve at half-maximal effect. The gist of the method: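 Screening used an ERR reporter line supplied by NTP, exposed for 18 h at 37 C to library compounds delivered in DMSO. Signal was luciferase luminescence developed with ONE-Glo at room temperature for 30 min.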

Assay [13] is described as follows: qHTS assay to identify small molecule agonists of the estrogen related receptor (ERR) signaling pathway from Tox21 library (AID 1224849; calls by dose curve; also: nearly all actives have a fitted effect of over 15% in size). As to conditions: ERR reporter cell line, ONE-Glo luciferase, 18 h; at 92.4 µM (top of the series) unless noted. The gist of the method:
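ERR cells, 6 h pre-incubation 37 C/5% CO2; cpd in DMSO pinned; 18 h 37 C; ONE-Glo added, 30 min RT; luminescence read. Agonist mode, qHTS.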

Assay [14] in a line: qHTS RealTime-Glo MT Cell Viability Assay in HepG2 cells - 24 hour (AID 1224867). Also: nearly all actives have a fitted effect of over 50% in size. Also: potency is read from the fitted curve at half-maximal effect. The procedure, abridged:
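Real-time, nonlytic viability: 600 HepG2 cells/well mixed with NanoLuc enzyme plus prosubstrate; 5 h settle, compound (DMSO) added by pintool; luminescence monitored over 40 h at 37 C.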

The nature of assay [15]: qHTS RealTime-Glo MT Cell Viability Assay in HEK293 cells - 32 hour (AID 1224868). Also: nearly all actives have a fitted effect of over 50% in size. Also: potency is read from the fitted curve at half-maximal effect. The procedure, abridged: (§1)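 Cells + reagent dispensed (600 cells/well, HEK293) → 5 h at 37 C/5% CO2 → 23 nL compound in DMSO pinned → 40 h at 37 C → luminescence read at 0, 8, 16, 24, 32, 40 h.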
A short description of assay [16]: A CellTox Green Cytotoxicity Assay to monitor cytotoxicity in HEK293 cells - 0 hour (AID 1224869). Also: nearly all actives have a fitted effect of over 50% in size. The procedure, abridged:
(§2)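 Nonlytic real-time cytotoxicity: HEK293 + CellTox Green reagent plated, 5 h preincubation, pintool compound addition (23 nL in DMSO), 37 C for 40 h, fluorescence measured at successive time points.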

A short description of assay [17]: qHTS RealTime-Glo MT Cell Viability Assay in HepG2 cells - 40 hour (AID 1224870). Also: nearly all actives have a fitted effect of over 50% in size. Also: potency is read from the fitted curve at half-maximal effect. The procedure, abridged:
(§3)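 HepG2 cells mixed with RealTime-Glo MT reagents (NanoLuc plus cell-permeant prosubstrate) were seeded at 600 cells/well, incubated 5 h at 37 C/5% CO2, then pinned with compounds in DMSO; nonlytic luminescence tracked viability during 40 h treatment.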

Assay [18] is described as follows: qHTS RealTime-Glo MT Cell Viability Assay in HEK293 cells - 16 hour (AID 1224872). Also: nearly all actives have a fitted effect of over 50% in size. Also: potency is read from the fitted curve at half-maximal effect. The gist of the method: as §1
Assay [19] can be described thus: qHTS RealTime-Glo MT Cell Viability Assay in HepG2 cells - 8 hour (AID 1224873). Also: nearly all actives have a fitted effect of over 55% in size. Also: potency is read from the fitted curve at half-maximal effect. The procedure, abridged: as §3
A short description of assay [20]: A CellTox Green Cytotoxicity Assay to monitor cytotoxicity in HEK293 cells - 40 hour (AID 1224871). Also: nearly all actives have a fitted effect of over 45% in size. Also: potency is read from the fitted curve at half-maximal effect. The procedure, abridged: as §2
% is scaled to controls: 0 for no effect and ±100 for the full control effect.

Nuclear receptor subfamily 1 group I member 3 (Homo sapiens), sequence (Q14994 whole entry, looked up): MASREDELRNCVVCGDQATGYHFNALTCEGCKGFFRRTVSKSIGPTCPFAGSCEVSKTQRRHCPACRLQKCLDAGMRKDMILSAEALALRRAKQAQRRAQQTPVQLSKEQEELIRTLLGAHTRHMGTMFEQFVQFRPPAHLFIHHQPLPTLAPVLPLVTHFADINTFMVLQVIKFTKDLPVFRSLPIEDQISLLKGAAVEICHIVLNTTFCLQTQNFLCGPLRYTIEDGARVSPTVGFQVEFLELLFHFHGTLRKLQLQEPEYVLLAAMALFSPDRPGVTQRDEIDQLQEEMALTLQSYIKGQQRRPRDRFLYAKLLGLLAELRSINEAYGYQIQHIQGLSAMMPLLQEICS
Thyrotropin receptor (Homo sapiens), sequence (P16473 whole entry, looked up): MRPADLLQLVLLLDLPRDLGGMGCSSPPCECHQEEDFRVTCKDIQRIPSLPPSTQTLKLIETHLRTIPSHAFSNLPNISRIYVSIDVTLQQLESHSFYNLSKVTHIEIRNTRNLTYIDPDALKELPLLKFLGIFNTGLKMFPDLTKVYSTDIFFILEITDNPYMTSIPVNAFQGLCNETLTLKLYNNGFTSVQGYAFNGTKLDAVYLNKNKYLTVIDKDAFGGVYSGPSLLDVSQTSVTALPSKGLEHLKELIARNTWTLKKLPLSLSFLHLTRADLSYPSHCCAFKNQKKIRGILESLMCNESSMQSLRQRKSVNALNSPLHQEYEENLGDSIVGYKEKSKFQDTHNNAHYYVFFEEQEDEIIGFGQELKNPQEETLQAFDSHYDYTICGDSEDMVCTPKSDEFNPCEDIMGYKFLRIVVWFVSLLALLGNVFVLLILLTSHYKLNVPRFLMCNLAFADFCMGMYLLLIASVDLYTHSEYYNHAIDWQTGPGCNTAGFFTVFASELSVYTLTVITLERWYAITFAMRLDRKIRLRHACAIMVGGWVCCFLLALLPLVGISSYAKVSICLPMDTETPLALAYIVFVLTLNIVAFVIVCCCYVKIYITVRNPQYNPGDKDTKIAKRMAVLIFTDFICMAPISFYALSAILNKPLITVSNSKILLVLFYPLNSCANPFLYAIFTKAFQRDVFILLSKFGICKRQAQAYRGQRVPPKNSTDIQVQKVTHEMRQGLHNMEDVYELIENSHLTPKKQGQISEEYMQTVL

As for `CCCCCCCCc1ccc(Nc2ccc(CCCCCCCC)cc2)cc1`, the Potency entry in assay [1], in assay [2], in assay [3], in assay [4], in assay [6] and in [7] was “inactive” throughout. Further, the Potency result in assay [8], in assay [9], in [10], in assay [11], in assay [12] and in [14] was “inactive” throughout. The Potency result in assay [15], in [16], in [17], in assay [18] and in assay [19] was “inactive” in each case. Moreover, the Potency in [5] was 11.9 µM (active). Besides, in assay [13], the activity change, positive = activation is -4.1% [at 42.5 µM].
As for `CCCCCc1ccc(O)cc1`, the Potency result in assay [1], in [2], in [4], in assay [5], in assay [7] and in [12] was “inactive” in each case. The Potency entry in [14], in assay [16], in [17] and in [19] was “inactive” each time. For the same compound, the Potency is 54.5 µM (active) in [3], 89.8 µM (active) in assay [11] and 34.7 µM (active) in assay [20]. Also, in assay [13], the activity change, positive = activation is 1.58%.
As to `Oc1ccc(C2(c3ccc(O)c(C4CCCCC4)c3)CCCCC2)cc1C1CCCCC1`, the Potency is 27.3 µM (active) in [1]; 27.3 µM (active) in [2]; 61.1 µM (active) in assay [4]; 54.5 µM (active) in assay [5]; 6.86 µM (active) in [7]; 12.3 µM (active) in assay [8]. In addition, the Potency was 22.5 µM (active) in [9]; 22.5 µM (active) in assay [11]; 38.6 µM (active) in [12]; 34.7 µM (active) in [14]; 38.9 µM (active) in assay [15]; 34.7 µM (active) in assay [17]. In addition, the Potency in assay [18] and in assay [19] was 43.6 µM (active) each time. The Potency result in assay [3], in assay [16] and in [20] was “inactive” throughout. For the same compound, the activity change, positive = activation in assay [13] is -70.3%.
For the compound `CCN(CCC#N)c1ccc(N=Nc2ccc([N+](=O)[O-])cc2)cc1`, the Potency result in assay [1], in assay [2], in assay [4], in [5], in assay [7] and in assay [8] was “inactive” throughout. The Potency result in assay [9], in assay [10], in [12], in assay [14], in assay [15] and in assay [16] was “inactive” in each case. In addition, the Potency result in assay [17], in assay [18] and in [19] was “inactive” in each case. For the same compound, the Potency in assay [3] is 13.7 µM (active). For the same compound, the activity change, positive = activation in assay [13] was 15.7% (active).
Regarding `SC1CCCCC1`, the Potency result in [1], in assay [2], in [3], in assay [4], in [5] and in assay [6] was “inactive” in each case. Moreover, the Potency entry in assay [7], in assay [8], in assay [9], in assay [10], in assay [12] and in assay [14] was “inactive” throughout. For the same compound, the Potency entry in assay [15], in assay [16], in assay [17], in assay [18] and in assay [19] was “inactive” in each case. In addition, the activity change, positive = activation in assay [13] is 7.84%.
Turning to `Nc1cc([N+](=O)[O-])ccc1Cl`, the Potency result in [1], in assay [2], in [3], in assay [4], in [5] and in assay [6] was “inactive” throughout. The Potency entry in [7], in assay [8], in [9], in assay [10], in [11] and in assay [12] was “inactive” each time. Also, the Potency entry in assay [14], in assay [15], in assay [16], in assay [17], in [20] and in assay [18] was “inactive” throughout. In addition, the Potency result in assay [19] is “inactive”. Moreover, the activity change, positive = activation in assay [13] is 1.59%.

(Values after PubChem BioAssay (Tox21).)
